Data as given in PubChem BioAssay AID1531 (NMMLSC, 2009).
The whole screen tested about 290,000 compounds, of which about 3,300 (1.1%) were called active. Rule as the data show it: active = binding response below about 67% or above about 130%; inconclusive = no clear call, values can overlap the other calls; inactive = in between. Only a selection was taken, and actives are over-represented in it overall.

The molecules below were run against Mitogen-activated protein kinase kinase kinase 2 (Homo sapiens) (UniProt Q9Y2U5) (assay: modulators of MEK5 binding to wildtype MEKK2, primary screen, biochemical, multiplex bead flow cytometry, Alexa488-MEK5 (AID 1531)). Conditions: Alexa488-MEK5 binding to MEKK2 WT, at 10 µM, actives lie on both sides.

Row | Structure (SMILES) | binding response (% of control)
1 | CCOC(=O)c1cc(-c2nnc(-c3cc(OC)c(OC)c(OC)c3)o2)c(C)nc1C | 104% (inactive)
2 | N#CCc1c(C#N)c(N)nc(N2CCCC2)c1C#N | 107% (inactive)
3 | Clc1cccc(Cl)c1OCCOCCNCc1ccccc1 | 109% (inactive)
4 | Cc1ccc(-c2nc3ccccc3[nH]2)cc1NC(=O)c1sc2ccccc2c1Cl | 98% (inactive)
5 | CCn1cc(CN2CCC(C(=O)Nc3cccc(-c4cccc(Cl)c4)c3)CC2)cn1 | 160% (active)
6 | Cc1ccc(CC2CC(=O)N(c3cc(C)ccc3C)C2=O)cc1 (stereo not drawn) | 101% (inactive)
7 | CC1(OC(=O)CCc2ccccc2)C(=O)C=C2C=C(c3ccc(C#N)cc3)N(CCc3ccccn3)C=C2C1=O (stereo not drawn) | 111% (inactive)
8 | O=C(OCc1cc2ccccc2[nH]c1=O)c1cccnc1 | 109% (inactive)
9 | Cc1ccc2c(c1)C1CN(C)CCC1N2C(=O)c1ccccc1NS(=O)(=O)c1ccc(F)cc1C (stereo not drawn) | 98% (inactive)
10 | COc1ccc(N(C)S(=O)(=O)c2ccc3c(c2)CC(C)N3C(=O)C2CC2)c(OC)c1 (stereo not drawn) | 101% (inactive)
11 | O=C(CCCn1c(=O)[nH]c2cc(Cl)ccc2c1=O)NCCN1CCN(c2ccccc2)CC1 | 97% (inactive)
12 | O=C(NCCCN1CCCCCC1)c1ccc(N2CCCC2=O)cc1 | 193% (active)
13 | COc1ccc(CNc2nc3c(c(=O)[nH]c(=O)n3C)n2Cc2ccccc2)cc1 | 109% (inactive)
14 | CC(C)(c1ccccc1)c1ccc(OCCN2CCCC2)cc1 | 119% (inactive)
15 | CCc1nnc(SCc2cccc(F)c2)nc1CC | 103% (inactive)
16 | Nc1ccn(C2CC(O)C(CO)O2)c(=O)n1 (stereo not drawn) | 105% (inactive)
17 | CC1CCCC(C)N1C(=O)CSc1nnnn1C1CCCC1 (stereo not drawn) | 100% (inactive)
18 | Oc1c(C=Nc2cccc3nsnc23)ccc2ccccc12 | 31% [inhibitor] (active)
19 | COc1ccc(CCn2c(NN=C3CCCC3)nc3c2c(=O)[nH]c(=O)n3C)cc1 | 39% [inhibitor] (active)
20 | Cc1ccc(N(CC(=O)NC2CCCCC2)C(=O)CCCC(=O)Nc2ccccn2)c(C)c1 | 105% (inactive)
21 | CCOC(=O)c1c(-c2ccccc2)oc2cc(Br)c(O)c(C=O)c12 | 94% (inactive)

Row | Structure (SMILES) | binding response (% of control)
22 | COC(=O)c1c(NC(=O)COC(=O)[C@@H](NS(=O)(=O)c2ccccc2)C(C)C)sc2c1CCC2 | 1% [inhibitor] (active)
23 | CCCNC(=O)NCc1ccc(N2CCCC2=O)cc1 | 98% (inactive)
24 | COC(=O)c1c(NC(=O)COc2ccc(Cl)cc2Cl)sc2c1CC(C)(C)NC2(C)C | 147% (active)
25 | Cn1c(C(=O)N2CCCC(C(=O)NCc3ccccc3)C2)cc2sccc21 (stereo not drawn) | 102% (inactive)
26 | CSc1ccc(S(=O)(=O)N2CCC(C(=O)NCc3ccncc3)CC2)cc1 | 105% (inactive)
27 | COc1ccc(NC(=O)NCCN2CCN(c3ccc(C)cc3)CC2)c(Cl)c1 | 113% (inactive)
28 | COc1cc2ccccc2cc1C(=O)N(CCN(C)C)c1nc2c(F)cccc2s1 | 113% (inactive)
29 | CN1CCN(c2ccc(NC(=O)c3ccccc3)cc2)CC1 | 111% (inactive)
30 | COc1cccc(CN(C)CC(=O)Nc2ccccc2C(=O)Nc2ccccc2)c1 | 88% (inactive)
31 | CCc1cccc(C)c1NS(=O)(=O)c1c(C)nc2sccn2c1=O | 101% (inactive)
32 | Cc1cccc(N(C(=O)c2csnn2)C(C(=O)NCc2ccccc2)c2ccncc2)c1 (stereo not drawn) | 102% (inactive)
33 | O=C(NCc1ccccn1)c1cc(Br)ccc1Cl | 106% (inactive)
34 | CCN(CC)CCOCCOc1ccc(Cl)c2ccccc12 | 7% [inhibitor] (active)
35 | O=C(CC1SCCNC1=O)Nc1ccc(Cl)c(Cl)c1 (stereo not drawn) | 186% (active)
36 | O=C(c1cccc([N+](=O)[O-])c1)N1CCN(C(=O)c2ccco2)CC1 | 99% (inactive)
37 | CC1CC(C)CN(S(=O)(=O)c2cccc3nonc23)C1 (stereo not drawn) | 109% (inactive)
38 | COc1ccc(C2NC(=O)C(=O)/C2=C(\O)c2ccc(Cl)cc2)cc1OC (stereo not drawn) | 109% (inactive)
39 | Cc1ccc(-c2ccc(=O)n(CC(=O)NCCCN3CCCCC3)n2)cc1 | 109% (inactive)
40 | CCC1=NN2C(=N)/C(=C/c3cc(C)n(-c4ccccc4)c3C)C(=O)N=C2S1 | 98% (inactive)
41 | NS(=O)(=O)c1ccc(NC(=S)N2CCCC2)cc1 | 100% (inactive)
42 | CCOC(=O)c1c(-c2ccccc2)csc1NC(=S)NC(=O)c1ccccc1 | 13% [inhibitor] (active)

Row | Structure (SMILES) | binding response (% of control)
43 | Cc1ccc(CN(CC(=O)NC2CCCCC2)C(=O)c2csnn2)cc1 | 104% (inactive)
44 | COc1ccc(Nc2ncc(F)c(N3CCOCC3)n2)cc1 | 78% (inactive)
45 | O=C(NCCc1c[nH]c2ccccc12)C1CCN(Cc2ccc(Br)cc2)CC1 | 125% (inactive)
46 | CCOC(=O)C[C@H]1c2ccc(C(F)(F)F)cc2S(=O)(=O)N1c1ccccc1 | 98% (inactive)
47 | c1ccc2cc(OCCN3CCCC3)ccc2c1 | 102% (inactive)
48 | COc1ccc(/C=N/N=C2/C(=O)Nc3ccccc32)cc1O | 98% (inactive)
49 | O=C1NCC(=O)N(Cc2ccccc2)/C1=C/c1ccccc1 | -4% [inhibitor] (active)
50 | OC(COc1ccc(F)cc1Cl)CN1CCc2ccccc2C1 (stereo not drawn) | 105% (inactive)
51 | CCc1ccccc1NC(=O)c1ccc2snnc2c1 | 100% (inactive)
52 | Cc1cccc2sc(N(CCCN(C)C)C(=O)CCS(=O)(=O)c3ccccc3)nc12 | 119% (inactive)
53 | COc1ccc(-c2[nH]ncc2CN(C)Cc2cc(C)[nH]n2)c(F)c1 | 83% (inactive)
54 | CCOc1ccc2nc(N(CCCN(C)C)C(=O)c3ccc(C(=O)c4ccccc4)cc3)sc2c1 | 155% (active)
55 | Nc1ccc(S(=O)(=O)Nc2nccc(/C=C/c3ccc(Br)s3)n2)cc1 | 93% (inactive)
56 | CC1=C(N2CCN(c3ncccn3)CC2)CCC1=O | 111% (inactive)
57 | CCOC(=O)c1c(-c2ccc(-c3ccccc3)cc2)csc1NC(=O)CCC(=O)O | 97% (inactive)
58 | CCn1c(NCCc2ccc(OC)c(OC)c2)nc2c1c(=O)n(C)c(=O)n2C | 102% (inactive)
59 | O=C(/C=C/c1ccccc1Cl)Nc1ccc(S(=O)(=O)Nc2ncccn2)cc1 | 92% (inactive)
60 | CCCCN(CCCC)CCCNC(=O)CN1C(=O)COc2ccc(S(=O)(=O)N3CCC(C)CC3)cc21 | 96% (inactive)
61 | COc1ccc(CNC(=O)C2CCN(S(=O)(=O)N3CCOCC3)CC2)cc1 | 100% (inactive)
62 | O=C(C1CCC(=O)N(C2CC2)C1)N1CCN(c2ccc(Cl)cc2)CC1 (stereo not drawn) | 104% (inactive)
63 | COc1ccc(CC(=O)Nc2cc(S(=O)(=O)N3CCCCC3)ccc2N2CCN(C)CC2)cc1 | 103% (inactive)
